ChEMBL document CHEMBL4513216, “Probing the Open Global Health Chemical Diversity Library for Multistage-Active Starting Points for Next-Generation Antimalarials” (ACS Infect Dis, 2020)
Hit rate of the full screen: of about 69,000 compounds, about 8,600 (12%) showed an effect of 50% or more. The sample holds strong results, similar compounds and a random draw of the others, so the mix is not that of the screen.

The compounds below were run on Plasmodium berghei (assay: Screen against P. berghei liver stage (PbLuc), transformed with Luciferase, at 10uM). Conditions: tested at 10 uM.
Assay type: functional, HepG2

In order of rising INHIBITION:
1. CC(C)c1cc(C(=O)N2CCN(c3ccncc3)CC2)n(C)n1  -106%
2. COC(=O)CCCNC(=O)N1CCc2c([nH]c3ccc(Cl)cc23)C1  -50%
3. CN(CCCOc1ccccc1Cl)C(=O)CN1C(=O)CCNC1=O  -44.2%
4. COc1cccc(-c2cc(NCc3cscn3)n(C)n2)c1  -40.5%
5. COc1cccc(C2CC(=O)Nc3c2cnn3C(C)(C)C)c1 (stereo unspecified)  -38.6%
6. O=C1C(n2nnc(-c3ccsc3)n2)CCN1CC(F)(F)F (stereo unspecified)  -35.9%
7. COc1ccc(NC(=O)N2CCN(CCSc3ccccc3)CC2)cc1  -28.15%
8. CN(C)C(CNC(=O)c1ccc(-n2cnnn2)cc1)c1ccccc1Cl (stereo unspecified)  -20.5%
9. CCc1nc(C2CCCN2C(=O)c2csc(NC(C)=O)n2)no1 (stereo unspecified)  -17%
10. CC(=O)NCc1ccc(C(=O)N2CCCC2c2cnn(C)c2)cc1 (stereo unspecified)  -12.1%
11. Cc1cc(CN(C)C(=O)c2ccc(Cl)c(N3CCCC3=O)c2)no1  -11.4%
12. Cc1csc(C(=O)N2CCC3(CC(N(C)c4ccncn4)C3)C2)c1 (stereo unspecified)  -10.8%
13. CCn1cnnc1C1CCN(C(=O)c2cc(C)n(CC)c2C)CC1  -10.6%
14. CC(C)n1ccnc1Cn1ccc2ncccc2c1=O  -9.91%
15. CN(C)CCN1CCN(C(=O)c2ccn(C)c(=O)c2)CC1  -7.31%
16. CC(=O)N1CCC(c2cncc(N3CCCC(O)C3)n2)CC1 (stereo unspecified)  -6.73%
17. Cc1csc(NC(=O)c2cccnc2N2CCOCC2)n1  -3.39%
18. O=C1NCCCC12CCN(S(=O)(=O)N1CCOCC1)C2 (stereo unspecified)  -3.24%
19. O=c1cc(C2CCNCC2)nc(CCc2ccccn2)[nH]1  -0.273%
20. CN(C)CCCN(Cc1ccco1)Cc1ccnn1C1CCCCO1 (stereo unspecified)  -0.232%
21. Cc1ccoc1C(=O)N1C[C@@H]2[C@@H](C1)OCC(=O)N2Cc1cccnc1  0%
22. CC(C)c1ncc2c(n1)CN(CC(=O)Nc1ccc(Cl)cn1)CC2  0.914%
23. CC(NC(=O)CCc1ccsc1)c1ccc2c(c1)NC(=O)CO2 (stereo unspecified)  1.223%
24. CC(C)c1nn(C)c(Cl)c1CNCc1ccc2c(c1)OCCO2  1.5%
25. CCOC(=O)C1CCCN(c2nccc(-n3nc(C)cc3C)n2)C1 (stereo unspecified)  1.74%
26. COCCC(=O)N1C[C@@H](c2cccc(OC)c2)[C@@]2(CCCCC(=O)N2)C1  3.48%
27. Cc1cc(S(=O)(=O)Nc2onc(C)c2C)c(C)s1  4.1%
28. CCOc1cc(Cl)c(CN2CCC3(CCCNC3=O)C2)cc1OC (stereo unspecified)  9.41%
29. CN(C)c1cc(CNC(=O)c2cccnc2O)ccn1  9.64%
30. O=C(c1ccc2c(c1)CCC2)N1CCN(c2ccc(Cl)cn2)CC1  11.1%
31. CN(C)S(=O)(=O)N1CCN(C(=O)c2cc(-c3ccc(Br)s3)n[nH]2)CC1  11.2%
32. Cc1ccc(S(=O)(=O)NC(=O)COc2cccc(C(N)=O)c2)s1  11.2%
33. COC(=O)c1cc(NCc2cscn2)ccc1C  11.9%
34. CCN(CC)Cc1cc(C(=O)N2CCC3(CC2)NCCNC3=O)c(C)o1  12.4%
35. COc1cc(-c2n[nH]c(CC#N)n2)cc(OC)c1OC  12.7%
36. CCCn1nccc1NC(=O)CN1CCc2c(nc(C(C)C)n2C)C1  12.7%
37. O=C(c1ncn2c(C3CCN(CC4CC4)CC3)ccnc12)N1CCCC1  12.7%
38. CC(C)N1CCC(c2ccnc3c(C(=O)N4CCOCC4)ncn23)CC1  12.7%
39. CCc1nc2n(n1)CCCC2NC(=O)Nc1cc(OC)ccc1C (stereo unspecified)  13.5%
40. COCCN(C)c1ccc(NCc2cccnc2)nc1  15.1%
41. Cc1cc(CNC(=O)CCN2CCN(c3ccccn3)CC2)c(C)o1  15.8%
42. CCn1cc(CNc2ccc3nccnc3c2)cn1  18.8%
43. CN1CC2(CCCN(Cc3nnc(-c4cccc(F)c4)o3)C2)OC1=O (stereo unspecified)  19.4%
44. O=C1NCCCC12CCN(Cc1ccc(-c3ccccc3)s1)C2 (stereo unspecified)  21.2%
45. Cc1ccc(C(=O)N2CC[C@@H]3CN(C4CCOCC4)CCO[C@@H]3C2)o1  22.2%
46. O=c1cc(C2CCNCC2)nc(CCCc2ccccc2)[nH]1  22.7%
47. CCCn1nccc1NC(=O)CN1CCc2cnc(CC)nc2C1  23.6%
48. OC1(CN2CCOC(CNc3cccnn3)C2)CCCCC1 (stereo unspecified)  25.4%
49. COc1ccc(C(=O)C2CCCN(c3cnccn3)C2)c(C)c1 (stereo unspecified)  25.5%
50. COCc1cn(CC2CCN(Cc3cc(C)[nH]n3)CC2)nn1  26.7%
51. CCn1nc(C)c(NC(=O)c2nnn(Cc3ccccc3)c2OC)c1C  27.5%
52. Cc1ccc(N2CC[C@H](OCC3CC3)[C@@H]2Cc2ccncc2)nn1  27.5%
53. CN(CC(=O)NC1(C)CCS(=O)(=O)C1)Cc1ccc(F)c(F)c1 (stereo unspecified)  27.6%
54. CC(=O)N1CCC(N2CC(Cc3nccc4ccn(C)c34)C2)CC1  28%
55. COc1cc(N2CCCC(c3ncc[nH]3)C2)ncn1 (stereo unspecified)  28.4%
56. COC[C@@H]1CC[C@H]2[C@H](CCN2C(=O)c2ccncc2F)O1  29%
57. COc1c(C2CCCN2C(=O)c2cnc[nH]2)c(C)nn1C (stereo unspecified)  29.2%
58. Cc1nc(N)c2ccc(C3CCCCN3)nc2n1 (stereo unspecified)  29.35%
59. CCc1ncc2c(n1)CN(Cc1nnc(C(C)C)o1)CC2  30.3%
60. COc1ccc(C(=O)N2C[C@@H](O)[C@H](NCc3ncccc3C)C2)cc1  31.45%
61. COCCOc1ccc(NC(=O)N(C)Cc2ccsc2)cn1  31.8%
62. CCn1cc(CNc2ccc(Br)c(OC)c2)cn1  32%
63. O=C(Nc1nc2c(s1)CCC2)c1cccnc1N1CCOCC1  34%
64. COc1ccc(C(=O)N2C[C@@H](CN3CCCC3)[C@@H](CO)C2)c(C)c1  34.9%
65. Cc1cc(CNC(=O)N2CCN(C(C)c3cccnc3)CC2)c(C)o1 (stereo unspecified)  35.2%
66. O=C(CCc1nccs1)N1CCN(c2ccc(Cl)cn2)CC1  35.3%
67. CC(=O)c1ccc(N2CCN(C(=O)c3cc(C(C)C)nn3C)CC2)cc1  36.3%
68. CN1CCNC(=O)C12CCN(Cc1ccco1)CC2  36.9%
69. c1ccc(CO[C@H]2CC[C@H]3[C@H]2OCCN3CCN2CCCCC2)nc1  40.3%
70. CCOc1cc2c(cc1CN1CCC3(CCCNC3=O)C1)CCC2 (stereo unspecified)  41.2%
71. CC(=O)N1CC[C@@]2(C(=O)Nc3ccccc3)CCN(S(C)(=O)=O)CC[C@@H]12  41.2%
72. Cc1ccccc1CSc1nc(N)cc(N2CCCC(C(N)=O)C2)n1 (stereo unspecified)  41.3%
73. Cc1cc(CNC(=O)N2CCN(c3nc(C)c(C)s3)CC2)no1  42.6%
74. Cc1cc(CN2CCC3(CC2)C(=O)NCCN3CC2CC2)oc1C  42.7%
75. COc1cccc(C(=O)C2CCCN(c3nccc(N)n3)C2)c1 (stereo unspecified)  43%
76. Cc1nc(N2CCN(C(=O)NCc3cscn3)CC2)sc1C  43.9%
77. Cc1noc(NS(=O)(=O)c2ccc(Cl)s2)c1C  44.7%
78. O=C1NCCN(CC2CC2)C12CCN(Cc1ccco1)CC2  45.5%
79. COc1cc(NC(=O)N2CCCC2c2ccco2)cc(OC)c1 (stereo unspecified)  45.5%
80. COCCOC1CCN(C(=O)NCc2coc3ccccc23)CC1  46.1%
81. Cc1ncc2c(n1)CN(CC(=O)Nc1ccc(Cl)cn1)CC2  46.2%
82. CC(C(=O)N1CCCN(Cc2cnn(C(C)C)c2)CC1)n1ccnc1 (stereo unspecified)  48.1%
83. Cn1c(N2CCOCC2)nc2cc(C(=O)NCc3cccnc3)ccc21  48.2%
84. Cc1nc(CNC(=O)N2CCN(c3ccc(Cl)cn3)CC2)no1  49.1%
85. CC(C)c1cc(C(=O)N2CCN(c3ccc(F)c(Cl)c3)CC2)n(C)n1  50.8%
86. COc1ccc(C(=O)C2CCCN(c3nccc(N)n3)C2)c(C)c1 (stereo unspecified)  51.2%
87. O=c1cc(C2CCNCC2)nc(Cc2cccc(Cl)c2)[nH]1  52.2%
88. COCCOC1CCN(C(=O)NCc2cc(C)oc2C)CC1  53.7%
89. Cc1nc(CNC(=O)N2CCN(c3ccc(Cl)cn3)CC2)sc1C  54.3%
90. Cc1cc(CNC(=O)N2CCN(c3ccc(Cl)cn3)CC2)c(C)o1  54.3%
91. CCCn1nccc1NC(=O)CN1CCc2cnc(C(C)C)nc2C1  55%
92. CCn1cc(CNc2ccc(N(C)CCOC)cn2)cn1  57.2%
93. CC(C)N1CCC(c2ccnc3c(C(=O)N4CCCC4)ncn23)CC1  60%
94. COc1ccc(C(=O)C2CCCN(c3cc(N)ncn3)C2)c(C)c1 (stereo unspecified)  60.1%
95. Cc1nc(NC(=O)c2cccnc2N2CCOCC2)sc1C  62.9%
96. Cc1ccc(Sc2ccc(CN3CCC4(CC3)NCCNC4=O)o2)cc1  66.1%
97. CCc1ncc2c(n1)CN(CC(=O)Nc1ccc(Cl)cn1)CC2  67.2%
98. O=C1NCCCC12CCN(Cc1ccc(SC3CCCCC3)o1)C2 (stereo unspecified)  72.3%
99. COCCN(C)c1ccc(NCc2cscn2)nc1  75.1%
100. COCCN(C)c1ccc(NCc2ccsc2)nc1  80.8%
101. CCc1nc(C)cc(N2CCCC(C(=O)c3ccc(OC)cc3C)C2)n1 (stereo unspecified)  83.9%
102. Cc1cc(S(=O)(=O)Nc2onc(C)c2C)sc1C  87.5%
103. Cc1ccc(CN2CCC3(CC2)C(=O)NCCN3CC2CC2)o1  89.3%
104. Cc1ccc(Sc2ccc(CN3CCC4(CCCNC4=O)C3)o2)cc1 (stereo unspecified)  90.8%
105. COc1ccc(C(=O)C2CCCN(c3cc(OC)ncn3)C2)c(C)c1 (stereo unspecified)  91.8%
106. Cc1nc(C)c(CNC(=O)N2CCN(c3ccc(Cl)cn3)CC2)s1  95.4%
